# Assay outcomes from PubChem.
# KCNH2 3.1 block: blocks the human KCNH2 3.1 channel isoform; 340,000 compounds, 0.95% hits; U2OS KCNH2 3.1, thallium flux FluxOr; hits give low values; activity change, % (tested at about 1.8 µM);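 active = maximum activity change below -70%; inconclusive = maximum activity change from -70% to -50%; inactive = maximum activity change above -50%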;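 also: thallium influx rate constant from kinetic fluorescence after stimulation buffer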
#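 Thallium flux read-out: FluxOr dye with Red40 quencher in HBSS/HEPES, 45 min at RT. Rate constants from kinetic reads were normalized to positive and negative DMSO controls. Cells: U2OS virally expressing the 3.1 isoform.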
# USP1 inh: inhibitors of human USP1/UAF1 deubiquitinase; O94782; recombinant USP1/UAF1, Ub-Rhodamine cleavage fluorescence; Potency, µM (titrated, usually from 57.1 µM), for inactives: at the top dose activity change, negative = inhibition, hits mostly inhibitors; 390,000 compounds, 0.23% hits; active = well fitted inhibition curve with a large enough effect; inconclusive = small, poorly fitted or top-dose-only effect; inactive = no such curve, though single readings can be large or run the other way; also: potency is read from the fitted curve at half-maximal effect; nearly all actives have a fitted effect of over 60% in size
#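 In this screen, compounds sit with the deubiquitinase complex (1nM) for 15 min at room temperature before Ub-Rho is added at 150nM final. Fluorescence rise is then followed for 6 reads every 60 seconds.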
# Giardia kill: Giardia lamblia killing | 340,000 compounds, 0.15% hits | AID 540267 | activity change, % at 7.66 µM, hits read low | Giardia lamblia trophozoite viability; in the data active = activity change below about -80%; inconclusive = between about -30% and that limit;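 also: parasites exposed to compound for two days anaerobically before the ATP read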
#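 Killing of trophozoites was scored by loss of ATP luminescence after a 48 hrs anaerobic exposure to compounds at 37 deg C, using 100 cells per well.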
# Coupling enz: coupling enzyme interference in Giardia aldolase counter-screen; AID 2472; coupling enzyme system counterscreen, AmpLite Red fluorescence; 290,000 compounds, 0.67% hits; activity change, negative = inhibition, % at 58.2 µM, hits read low; in the data active = activity change below about -30%
#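 Activity here indicates interference with the coupling reaction, not aldolase inhibition. Compounds at 57.5 uM final met coupling enzymes for 10 min at RT; substrate and AmpLite Red detection followed, with a 525/598 nm fluorescence read after 20 min.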
# hERG WT inh: inhibitors of human wildtype KCNH2 potassium channel | U2OS, BacMam KCNH2, thallium flux FluxOr; hits give low values | activity change, % at 1.84 µM | 340,000 compounds, 0.37% hits | AID 720551;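 active = maximum activity change below -70%; inconclusive = maximum activity change between -70% and -50%; inactive = maximum activity change above -50%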
# Target sequence (Q12809 whole entry, looked up): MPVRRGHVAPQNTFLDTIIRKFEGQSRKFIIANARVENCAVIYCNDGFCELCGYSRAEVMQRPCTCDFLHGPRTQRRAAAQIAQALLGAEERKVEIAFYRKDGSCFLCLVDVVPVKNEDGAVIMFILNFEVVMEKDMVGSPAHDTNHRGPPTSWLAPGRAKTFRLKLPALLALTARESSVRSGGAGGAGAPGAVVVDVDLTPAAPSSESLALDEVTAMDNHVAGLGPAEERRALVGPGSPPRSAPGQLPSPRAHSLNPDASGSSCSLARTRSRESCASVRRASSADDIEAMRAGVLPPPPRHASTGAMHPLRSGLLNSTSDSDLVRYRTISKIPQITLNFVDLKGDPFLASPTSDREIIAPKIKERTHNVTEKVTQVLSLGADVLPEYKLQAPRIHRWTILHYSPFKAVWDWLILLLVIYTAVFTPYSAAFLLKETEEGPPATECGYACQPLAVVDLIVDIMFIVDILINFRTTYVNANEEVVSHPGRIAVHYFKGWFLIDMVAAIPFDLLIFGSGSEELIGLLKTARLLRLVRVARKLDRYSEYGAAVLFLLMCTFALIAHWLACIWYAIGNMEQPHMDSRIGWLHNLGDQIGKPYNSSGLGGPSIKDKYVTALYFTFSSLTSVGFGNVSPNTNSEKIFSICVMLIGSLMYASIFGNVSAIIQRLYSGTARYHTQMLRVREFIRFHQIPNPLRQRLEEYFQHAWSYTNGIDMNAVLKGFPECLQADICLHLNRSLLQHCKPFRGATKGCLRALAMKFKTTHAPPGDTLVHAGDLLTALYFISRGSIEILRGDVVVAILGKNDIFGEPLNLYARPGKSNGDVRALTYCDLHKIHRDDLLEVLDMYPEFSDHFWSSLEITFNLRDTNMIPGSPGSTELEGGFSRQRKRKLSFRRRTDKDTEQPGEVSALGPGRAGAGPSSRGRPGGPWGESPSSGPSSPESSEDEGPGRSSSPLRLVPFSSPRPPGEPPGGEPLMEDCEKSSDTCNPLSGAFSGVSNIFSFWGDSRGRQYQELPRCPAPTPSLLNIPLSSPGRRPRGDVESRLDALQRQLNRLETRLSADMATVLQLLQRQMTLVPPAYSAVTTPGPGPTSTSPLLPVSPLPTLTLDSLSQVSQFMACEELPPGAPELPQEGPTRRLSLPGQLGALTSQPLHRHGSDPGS
#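 U2OS cells transduced with wild-type KCNH2 virus are loaded with FluxOr dye for 45 min, and thallium flux is measured in kinetic reads before and after stimulation buffer. Rate constants are normalized to DMSO controls.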
# The depositor's hits bear a star; ? = inconclusive; / = no result shown. Most compounds without a hit are left out; they make up all but 1.7% or so of the library. % is scaled to controls: 0 for no effect and ±100 for the full control effect.
SMILES,KCNH2 3.1 block,USP1 inh,Giardia kill,Coupling enz,hERG WT inh
COc1ccc(CN2CCC(C(=O)c3ccc(Cl)cc3)CC2)cc1,-96.9*,-20.4%,-3.7,-0.4,-110.2*
O=C(O)[C@H]1O[C@@H](Oc2ccc3ccc(=O)oc3c2)[C@H](O)[C@@H](O)[C@@H]1O,/,/,/,0.9,/
COc1ccc(N2CCN(c3oc(-c4ccccc4C)nc3S(=O)(=O)c3ccccc3)CC2)cc1,/,-24.5%,/,/,/
Cn1c(SCC(=O)Nc2nncs2)nnc1C1CC1,-1.9,-12.2%,-15.4,/,12.2
Cc1ccccc1C(=O)n1nc(-c2cccnc2)nc1NCc1ccc(F)cc1,/,-12.0%,/,/,/
COC(=O)CCC(=O)OC1(C)C(=O)C2=CN(CCc3ccccn3)C(c3ccc(OC)cc3)=CC2=C(Br)C1=O (configuration not stated),-20.9,?,6.1,-7.6,-2.1
O=C(Nc1cccc(F)c1)N1CCC(n2c(=O)[nH]c3ccccc32)CC1,-193.2*,-8.8%,16.8,0.1,-228.4*
COc1ccc(-n2nc3c(N4CCCC(C(=O)NCc5ccc(C)cc5)C4)nnc(C)c3c2C)cc1 (configuration not stated),/,-21.8%,/,/,/
COc1ccc(C(=O)N2CCOC2CNC(=O)C(=O)NCc2ccccn2)cc1 (configuration not stated),-1.2,-23.6%,/,/,20.6
COc1ccc(C(=O)N2CC(=O)Nc3ccc(C)cc3C2c2ccccc2)c(OC)c1 (configuration not stated),/,-15.0%,/,/,/
O=c1[nH]ncc(N2CCCCCC2)c1Cl,-100.0*,-22.3%,20.9,3.1,-8.8
COC(=O)c1ccc(/C=C/c2nc3ccccc3c(=O)[nH]2)cc1,3.5,-2.9%,-16.3,1.2,-3.4
Cc1ccc2sc(N(CCCN(C)C)C(=O)c3ccc(S(=O)(=O)N(C)Cc4ccccc4)cc3)nc2c1C,-24.2,-20.5%,-5.1,/,-3.7
Cc1ccc2c(c1)-c1cc(C)nn1C(c1sccc1C)N2 (configuration not stated),2.2,-12.3%,26.4,-2.7,-155.3*
CCc1ccc(S(=O)(=O)/N=C2/C=C(Sc3ncn[nH]3)C(=O)c3ccccc32)cc1,-3.5,1.78µM*,0.2,-57.6*,10.9
N#CC1(Cc2ccc([N+](=O)[O-])cc2)c2ccccc2C=CN1C(=O)c1ccccc1 (configuration not stated),-88.3*,-0.3%,0.5,-0.3,2.8
COc1cccc(NC(=O)CSc2c(C)cnc3c2c(=O)n(C)c(=O)n3C)c1,/,-14.5%,/,/,/
CN(CCC(=O)Nc1ccc(Cl)cc1)Cc1ccccc1,-75.7*,-16.9%,2.0,1.9,27.9
Cc1ccc(OCCNC(=O)CNC(=O)c2ccc(Cl)c([N+](=O)[O-])c2)cc1,-28.8,-22.6%,3.1,/,8.8
O=C(Nc1ccccc1N1CCCCC1)c1ccc([N+](=O)[O-])o1,-4.9,-23.4%,?,/,-3.3
Cc1cc(=O)[nH]c2nnc(SCc3ccc(F)cc3)n12,/,-12.7%,/,/,/
OCCN1CCN(c2nc(-c3ccccc3)c3cc(Cl)ccc3n2)CC1,-99.1*,-12.4%,0.7,1.2,-38.6
S=C(Nc1cccnc1)Nc1cccc2cnccc12,8.3,?,-7.2,-37.3*,-5.4
CCOc1ccc(CNC(=O)c2ccc(NC(=O)N3CCCCc4ccccc43)cc2)cc1OC,/,-9.8%,/,/,/
COc1cc(OC)c(OC)cc1CN1CCC(O)CC1,-89.9*,-22.8%,-7.4,2.4,3.3
SMILES,KCNH2 3.1 block,USP1 inh,Giardia kill,Coupling enz,hERG WT inh
C=CCn1c(O)c(CN2CCCCC2)c(C)c(C#N)c1=O,-4.7,?,1.5,-32.6*,0.9
Cn1cc(C(=O)c2ccc(Cl)cc2Cl)cc1C(=O)N/N=C(\N)COc1ccc(F)cc1,-32.2,3.6%,0.0,-0.5,3.0
CCNc1ccc(Br)cc(C(=O)/C=C/c2ccc(Cl)cc2)c1=O,0.6,31.6µM*,-2.6,-28.3,-1.5
COc1ccc(-c2[nH]ncc2CN2CCC(C(=O)c3ccc(F)cc3)CC2)cc1,-93.5*,-17.7%,-21.0,2.5,-34.4
CC(=O)Nc1ccc(NC(=O)/C=C/c2ccc3c(c2)OCO3)cc1,-30.2,-2.4%,0.2,1.8,-0.4
CCOc1ccc(C(=O)Nc2cc(C)ccn2)cc1,22.4,-16.6%,-87.7*,-0.7,-7.8
COc1cc(NC(=O)c2cc3nc(-c4ccccc4)cc(-c4ccccc4)n3n2)cc(OC)c1OC,-72.9*,-12.6%,12.9,/,-4.7
OCCC1CN(Cc2cccn2-c2nccs2)CCN1Cc1ccccc1 (configuration not stated),-40.7,-18.9%,4.5,0.1,13.7
Cc1cccc(-c2cc3nc(C)cc(N4CC(C)CC(C)C4)n3n2)c1 (configuration not stated),-120.0*,-9.8%,-22.3,-2.5,-2.3
Cc1cc(NC(=O)CCN2CCN(C)CC2)ccc1Br,5.2,-0.8%,4.6,1.1,16.0
CN(C)S(=O)(=O)c1cccc(NC(=S)Nc2cccc3cnccc23)c1,8.6,?,6.2,-53.4*,-6.8
O=C(CN1CCN(CC(=O)Nc2ccc(Cl)cc2)CC1)Nc1ccc(F)cc1,-117.6*,-1.9%,8.8,1.5,-136.9*
O=C(O)c1ccc2c(c1)C(=O)N(NC(=O)c1ccccc1)C2=O,-7.5,-24.4%,2.4,6.3,-230.1*
COc1ccc(/C(O)=C/C(=O)C(=O)Nc2c(C)n(C)n(-c3ccccc3)c2=O)cc1,31.1,-15.3%,6.7,1.9,-118.9*
S=C(Nc1ccc2nsnc2c1)NC1CCCCC1,-12.8,-17.7%,-3.4,-66.8*,-1.1
Cc1cccc(C(=O)N2CCc3cc(CNC(=O)COc4ccc(Cl)cc4)ccc32)c1,/,-4.1%,/,/,/
Cc1nn(CC(=O)N2CCc3ccccc32)c(C)c1S(=O)(=O)NC(C)(C)C,-21.4,-15.3%,2.5,/,-282.9*
COc1ccccc1C(=O)Nc1ccnn1C1CCN(C/C=C/c2ccc(F)cc2)CC1,-103.7*,-21.7%,1.7,0.2,-123.0*
N#C/C(=C\c1cn(Cc2ccc(C#N)cc2)c2ccccc12)C(=O)NCc1cccs1,-85.8*,-5.3%,6.6,-1.5,-26.3
